Unmarked numbers belong to inactive results. Activity calls are given as the source filed them.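 Rule for the calls, unless noted: active = growth inhibition above 50% at the single 2 µM test dose, taken to imply half-maximal potency below 2 µM; inactive = the rest.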

One assay can be described thus: antimalarial activity against Dd2 strain (AID 2302).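 Note: 0% = DMSO untreated growth and 100% = chloroquine plus artemisinin killed control.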 To be noted: P. falciparum Dd2 in RBCs, LDH growth readout, 72 h; at 2 µM; stronger effect = higher value.
On to `CN(C)CCc1coc2ccc(C(=O)Nc3ccc(-c4ccc(O)cc4)cc3)cc12`, for which the growth inhibition is 40%.
Consider `CCOc1cc2c(cc1OCC)C(c1ccc(O)c(Cl)c1)NCC2` (stereo not given), for which the growth inhibition is 98% (active).
Consider `CN1CCN(CCCN(Cc2ccc(-c3cccc(CNC4CCCC4)c3)cc2)C(=O)/C=C/c2ccccc2)CC1`, for which the growth inhibition was 87% (active).
For `Cc1cc(Nc2ccc(Cl)cc2)n2nc(C(F)(F)F)nc2n1`, the growth inhibition is 95% (active).
Take `CCNc1cc(C(=O)N[C@@H](Cc2ccccc2)[C@H](O)CNCC(C)C)cc(N2CCCC2=O)c1`: the growth inhibition was 97% (active).
For `COc1ccc(C(=O)N[C@@H](CC(C)C)C(=O)N[C@H](/C=N/NC(=O)c2ccccc2)CCc2ccccc2)cc1OCCN1CCOCC1`, the growth inhibition is 86% (active).
With `Cc1cc(N[C@@H](Cc2ccccc2)C(=O)NCCCOC(C)C)nc(NCC2CCCCC2)n1`, the growth inhibition is 25%.
As to `Cc1nnsc1C(=O)Nc1cccc(-c2ccc(-c3nc4ccc(C(F)(F)F)cc4[nH]3)cc2)c1`, the growth inhibition was 97% (active).
As to `CC1(C)N=C(N)N=C(N)N1OCCc1cccc2ccccc12`, the growth inhibition is 97% (active).
Consider `Cc1ccc(Cn2ncc(N3CCNCC3)c(Cl)c2=O)cc1NC(=O)Nc1ccc(-c2ccccc2)cc1`, for which the growth inhibition was 30%.
For `Cc1cc(-c2ccc3c(c2)CCN(CCC2CCC(NC(=O)/C=C/c4ccc(F)cc4)CC2)CC3)on1` (stereo not given), the growth inhibition is 47%.
As to `COc1cc(OCCCN(C)Cc2ccc(OC)c(OC)c2)ccc1NC(=O)c1cccc2c(=O)c3cccc(F)c3[nH]c12`, the growth inhibition was 62% (active).
On the same count and under the same terms, under `O=C(Nc1cccc(CN2CCN(C(=O)c3ccccc3)CC2)c1)c1ccco1` stands 42%; under `COc1ccc2c(NN=Cc3ccccc3[N+](=O)[O-])cc(C)nc2c1`, 100% (active); under `Cc1nc(-c2ccc(C#N)cc2)sc1C(=O)NCCCCN1CCC(c2ccc3c(c2OCCO)CCCC3)CC1`, 10%.
In the case of `Cc1nc2nc(N)nc(N)c2c(C)c1Cc1ccccc1Br`, the growth inhibition is 2%.
`COC(=O)c1cccc(CNCc2cccc(-c3cccc(-c4nc5ccc(C(F)(F)F)cc5[nH]4)c3)c2)c1`: the growth inhibition was 69% (active).
As for `CC(C)(C)CCN1CCC(CNC(=O)c2cc(-c3cccc(Cl)c3)cs2)C1` (stereo not given), the growth inhibition is 13%.
`CC(C)(C)c1ccc(S(=O)(=O)Nc2ccccc2N2CCOCC2)cc1`: the growth inhibition is 60% (active).
On to `CC(Cc1ccc(NC(=O)c2ccc(NCCc3ccccc3)cc2)cc1)NCCc1cccc(Cl)c1` (stereo not given), for which the growth inhibition was 1%.
Turning to `O=C(Nc1ccccc1Oc1ccccc1)NC1CCN(c2ccnc3cc(Cl)ccc23)C1` (stereo not given), the growth inhibition is 74% (active).
On to `C#C[C@H]1O[C@@H](n2cnc3c(Nc4cc(Br)cc(C(F)(F)F)c4)ncnc32)[C@H](O)[C@@H]1O`, for which the growth inhibition is 56% (active).
On the same count and under the same terms, under `Oc1ccc(CCNc2nc(NCc3ccccc3-c3ccc(C(F)(F)F)cc3)nc(N3CCNCC3)n2)cc1` stands 53% (active); under `CCN(CCO)Cc1ccc(-c2ccc(NS(=O)(=O)c3cccc4cccnc34)cc2)cc1`, 16%; under `O=C(Nc1cccc(OC2CCN(Cc3ccccc3)CC2)c1)c1ccc([N+](=O)[O-])cc1`, 2%.
In the case of `O=C(Nc1ccc(-c2csc(-c3nc4ccccc4[nH]3)c2)cc1)Nc1ccsc1`, the growth inhibition was 17%.
In the case of `CN(C)CCOC(=O)C1(O)CCC2CC1C2(C)C` (stereo not given), the growth inhibition was -5%.
Same read-out and setting: the result for `CCN(CC)CCNc1ccnc2[nH]c3ccc(I)cc3c12` reads 95% (active); that for `C(=NNc1cc(-c2ccccc2)nc2ccccc12)c1cccnc1`, 13%; that for `COc1ccc2nc(-c3cc(-c4ccc(NC(=O)CN5CCOCC5)cc4)cnc3N)[nH]c2c1`, 72% (active).
In the case of `Cc1cccc(C(=O)N2CCN(Cc3cccc(NC(=O)c4cccs4)c3)CC2)c1`, the growth inhibition was 95% (active).
The same measure, in the same setting: the result for `Cn1ncc2c3c(CCN4CCC(NCc5cc6c(cn5)OCC6)CC4)c(Cl)cnc3ccc21` reads 0%; that for `COc1ccc(CNc2ncc(-c3ccsc3)c(-c3nccs3)n2)cc1OC`, 69% (active).
With `CCCC(=O)Nc1ccc(OCCN(Cc2ccccc2OC(F)(F)F)c2ccc(C(F)(F)F)c(C#N)c2)cc1`, the growth inhibition is 97% (active).
Consider `CC(=O)Nc1cccc(C(=O)Nc2cccc(-c3ccc(-c4nc5c(C)cccc5[nH]4)cc3)c2)c1`, for which the growth inhibition was 12%.
Same read-out and setting: under `Cc1cc(OCCCN2CCC(NS(=O)(=O)c3cc(Br)c(Cl)s3)CC2)c2ccccc2n1` stands 39%; under `Cc1ccccc1OCC(=O)Nc1ccc(-c2nc3cc4ccccc4cc3[nH]2)cc1`, 51% (active); under `CCc1c(C)nc(-n2nc(C)cc2NC(=O)C(CC)c2ccccc2)[nH]c1=O` (stereo not given), 93% (active).
On to `CC(C)Cn1c2ccccc2c2nc3nc(N)nc(N)c3nc21`, for which the growth inhibition was -1%.
Consider `O=C(NC1CCN(Cc2ccc(Cl)cc2)CC1)c1cn(-c2ccccc2)nc1-c1cccnc1`, for which the growth inhibition was 9%.

A further assay can be described thus: HepG2 cytotoxicity, primary screen, cytotoxicity control for P. falciparum antimalarial project, cell-based, ATP luminescence (AID 2303;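 active = inhibition above 50%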;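 note: 0% = DMSO wells and 100% = digitonin-killed cells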). Conditions: HepG2 viability, 24-48 h, at 10 µM, stronger effect = higher value.
On to `CN(C)CCc1coc2ccc(C(=O)Nc3ccc(-c4ccc(O)cc4)cc3)cc12`, for which the inhibition is 28%.
Still for that read-out and setting: the result for `CCOc1cc2c(cc1OCC)C(c1ccc(O)c(Cl)c1)NCC2` (stereo not given) reads 6%; that for `CN1CCN(CCCN(Cc2ccc(-c3cccc(CNC4CCCC4)c3)cc2)C(=O)/C=C/c2ccccc2)CC1`, 36%.
As for `Cc1cc(Nc2ccc(Cl)cc2)n2nc(C(F)(F)F)nc2n1`, the inhibition is 5%.
As to `CCNc1cc(C(=O)N[C@@H](Cc2ccccc2)[C@H](O)CNCC(C)C)cc(N2CCCC2=O)c1`, the inhibition was 16%.
As for `COc1ccc(C(=O)N[C@@H](CC(C)C)C(=O)N[C@H](/C=N/NC(=O)c2ccccc2)CCc2ccccc2)cc1OCCN1CCOCC1`, the inhibition was 2%.
Consider `Cc1cc(N[C@@H](Cc2ccccc2)C(=O)NCCCOC(C)C)nc(NCC2CCCCC2)n1`, for which the inhibition was 17%.
`Cc1nnsc1C(=O)Nc1cccc(-c2ccc(-c3nc4ccc(C(F)(F)F)cc4[nH]3)cc2)c1`: the inhibition was 62% (active).
Take `CC1(C)N=C(N)N=C(N)N1OCCc1cccc2ccccc12`: the inhibition was 57% (active).
Regarding `Cc1ccc(Cn2ncc(N3CCNCC3)c(Cl)c2=O)cc1NC(=O)Nc1ccc(-c2ccccc2)cc1`, the inhibition is 56% (active).
Turning to `Cc1cc(-c2ccc3c(c2)CCN(CCC2CCC(NC(=O)/C=C/c4ccc(F)cc4)CC2)CC3)on1` (stereo not given), the inhibition was 29%.
For `COc1cc(OCCCN(C)Cc2ccc(OC)c(OC)c2)ccc1NC(=O)c1cccc2c(=O)c3cccc(F)c3[nH]c12`, the inhibition is 10%.
Same read-out and setting: the result for `O=C(Nc1cccc(CN2CCN(C(=O)c3ccccc3)CC2)c1)c1ccco1` reads 6%.
As to `COc1ccc2c(NN=Cc3ccccc3[N+](=O)[O-])cc(C)nc2c1`, the inhibition was 14%.
In the case of `Cc1nc(-c2ccc(C#N)cc2)sc1C(=O)NCCCCN1CCC(c2ccc3c(c2OCCO)CCCC3)CC1`, the inhibition was 14%.
As for `Cc1nc2nc(N)nc(N)c2c(C)c1Cc1ccccc1Br`, the inhibition was 65% (active).
For the molecule `COC(=O)c1cccc(CNCc2cccc(-c3cccc(-c4nc5ccc(C(F)(F)F)cc5[nH]4)c3)c2)c1`, the inhibition was 7%.
As to `CC(C)(C)CCN1CCC(CNC(=O)c2cc(-c3cccc(Cl)c3)cs2)C1` (stereo not given), the inhibition was 50% (active).
With `CC(C)(C)c1ccc(S(=O)(=O)Nc2ccccc2N2CCOCC2)cc1`, the inhibition was 11%.
On to `CC(Cc1ccc(NC(=O)c2ccc(NCCc3ccccc3)cc2)cc1)NCCc1cccc(Cl)c1` (stereo not given), for which the inhibition was 25%.
For the molecule `O=C(Nc1ccccc1Oc1ccccc1)NC1CCN(c2ccnc3cc(Cl)ccc23)C1` (stereo not given), the inhibition is -1%.
With `C#C[C@H]1O[C@@H](n2cnc3c(Nc4cc(Br)cc(C(F)(F)F)c4)ncnc32)[C@H](O)[C@@H]1O`, the inhibition is 21%.
In the case of `Oc1ccc(CCNc2nc(NCc3ccccc3-c3ccc(C(F)(F)F)cc3)nc(N3CCNCC3)n2)cc1`, the inhibition was 17%.
As to `CCN(CCO)Cc1ccc(-c2ccc(NS(=O)(=O)c3cccc4cccnc34)cc2)cc1`, the inhibition was 25%.
On to `O=C(Nc1cccc(OC2CCN(Cc3ccccc3)CC2)c1)c1ccc([N+](=O)[O-])cc1`, for which the inhibition was 6%.
On to `O=C(Nc1ccc(-c2csc(-c3nc4ccccc4[nH]3)c2)cc1)Nc1ccsc1`, for which the inhibition is 50% (active).
On to `CN(C)CCOC(=O)C1(O)CCC2CC1C2(C)C` (stereo not given), for which the inhibition is 10%.
On the same count and under the same terms, under `CCN(CC)CCNc1ccnc2[nH]c3ccc(I)cc3c12` stands 14%.
For `C(=NNc1cc(-c2ccccc2)nc2ccccc12)c1cccnc1`, the inhibition was 23%.
As to `COc1ccc2nc(-c3cc(-c4ccc(NC(=O)CN5CCOCC5)cc4)cnc3N)[nH]c2c1`, the inhibition is 52% (active).
On the same count and under the same terms, under `Cc1cccc(C(=O)N2CCN(Cc3cccc(NC(=O)c4cccs4)c3)CC2)c1` stands 5%; under `Cn1ncc2c3c(CCN4CCC(NCc5cc6c(cn5)OCC6)CC4)c(Cl)cnc3ccc21`, 4%; under `COc1ccc(CNc2ncc(-c3ccsc3)c(-c3nccs3)n2)cc1OC`, 10%.
With `CCCC(=O)Nc1ccc(OCCN(Cc2ccccc2OC(F)(F)F)c2ccc(C(F)(F)F)c(C#N)c2)cc1`, the inhibition was -11%.
With `CC(=O)Nc1cccc(C(=O)Nc2cccc(-c3ccc(-c4nc5c(C)cccc5[nH]4)cc3)c2)c1`, the inhibition is 29%.
In the case of `Cc1cc(OCCCN2CCC(NS(=O)(=O)c3cc(Br)c(Cl)s3)CC2)c2ccccc2n1`, the inhibition is 5%.
As to `Cc1ccccc1OCC(=O)Nc1ccc(-c2nc3cc4ccccc4cc3[nH]2)cc1`, the inhibition was 24%.
With `CCc1c(C)nc(-n2nc(C)cc2NC(=O)C(CC)c2ccccc2)[nH]c1=O` (stereo not given), the inhibition was 41%.
As for `CC(C)Cn1c2ccccc2c2nc3nc(N)nc(N)c3nc21`, the inhibition is 36%.
In the case of `O=C(NC1CCN(Cc2ccc(Cl)cc2)CC1)c1cn(-c2ccccc2)nc1-c1cccnc1`, the inhibition is 13%.

As usually defined, the inhibition is the drop in the measured response relative to a control, in per cent.

Values taken from PubChem BioAssay.
